According to publication PMC5540273 (PLoS ONE, 2017):

Tests used:
Settings in all cases: concentration: 1 μM,replicates: in singlicate; n = 1
[1] = test system: CDC2L2
[2] = test system: T1, CDC2L5
T1 construct: gene CDK13

[3] = test system: T2, CDK11
T2 construct: gene CDK19

[4] = test system: CDK2
[5] = test system: CDK3
[6] = test system: CDK4-cyclinD1
[7] = test system: CDK4-cyclinD3
[8] = test system: CDK4
[9] = test system: CDK5
[10] = test system: CDK7
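Also: KINOMEscan kinase panel screen.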

| SMILES | %Inh [1] | %Inh [2] | %Inh [3] | %Inh [4] | %Inh [5] | %Inh [6] | %Inh [7] | %Inh [8] | %Inh [9] | %Inh [10] |
| --- | --- | --- | --- | --- | --- | --- | --- | --- | --- | --- |
| C[C@H]1Oc2cc(cnc2N)-c2c(nn(C)c2C#N)CN(C)C(=O)c2ccc(F)cc21 | 18% | 0% | 12% | 21% | 6% | 0% | 0% | 0% | 11% | 0% |
| CCn1c(-c2nonc2N)nc2c(C#CC(C)(C)O)nc(OCCN)cc21.Cl.Cl [GSK902056] | 3% | 0% | 1% | 0% | 22% | 0% | 0% | 0% | 0% | 0% |
| Cc1n[nH]c2ccc(-c3cc(OC[C@@H](N)Cc4ccccc4)cnc3-c3ccoc3)cc12.O=C(O)C(F)(F)F.O=C(O)C(F)(F)F [GSK507358] | 0% | 0% | 6% | 0% | 0% | 0% | 0% | 10% | 0% | 0% |
| Cl.Cl.NC[C@H](Cc1ccc(C(F)(F)F)cc1)NC(=O)c1cc(Br)c(-c2ccnc3[nH]ccc23)s1 [GSK1487252] | 0% | 0% | 14% | 3% | 0% | 14% | 2% | 0% | 0% | 0% |
| C[C@@H](Oc1cc(-c2cnn(C3CCNCC3)c2)cnc1N)c1c(Cl)ccc(F)c1Cl | 55% | 0% | 29% | 11% | 12% | 12% | 0% | 0% | 12% | – |
| Nc1nc(Nc2ccccc2)cc(-c2ccc3c(N)n[nH]c3c2)n1 [GSK2225749] | 0% | 0% | 0% | 0% | 8% | 0% | 0% | 0% | 0% | 7% |
| CN(C)CC(O)COc1ccc(Nc2nccc(-c3cnn4nc(N5CCOCC5)ccc34)n2)cc1 (stereo not shown) [GW767488] | 41% | 50% | 27% | – | 9% | 99.4% | 98.3% | 100% | 6% | 99.7% |
| C=CC(=O)Nc1cc2c(Nc3ccc(F)c(Cl)c3)ncnc2cc1OCCCN1CCOCC1 [GW781483] | 0% | 19% | 15% | 0% | 0% | 27% | 11% | 23% | 0% | 17% |
| CCN(CC)CCCCNc1ncc2cc(-c3c(Cl)cccc3Cl)c(NC(=O)NC(C)(C)C)nc2n1 | 0% | 9% | 14% | 8% | 10% | 0% | 0% | 9% | 14% | 34% |
| C[C@@H]1CCN(C(=O)CC#N)C[C@@H]1N(C)c1ncnc2[nH]ccc12 | 0% | 0% | 18% | 0% | 14% | 0% | 6% | 0% | 0% | 2% |
| Cc1cc2cn[nH]c2cc1-c1cccc2c(N)c(C(N)=O)nnc12 | 32% | 0% | 1% | 24% | 43% | 8% | 35% | 18% | 88% | 0% |
| O=C(NCCCN1CCOC1=O)c1cnc(NCc2cc(Cl)ccc2Cl)nc1NC1CCCC1 | 0% | 0% | 29% | 0% | 14% | 4% | 0% | 12% | 10% | 14% |
| Cl.Cl.NC[C@H](CC1CCCCC1)NC(=O)c1cc(Br)c(-c2ccnc3[nH]ccc23)s1 [GSK1581427] | 0% | 0% | 12% | 0% | 0% | 0% | 6% | 0% | 0% | 45% |
| CN(C)CCOc1ccc(-c2cc(-c3c[nH]nc3-c3ccccn3)ccn2)cc1 [GW835314] | 9% | 0% | 13% | 1% | 16% | 0% | 17% | 45% | 0% | 16% |
| CCN(CC)CCOc1ccc(Nc2ncc3cc(-c4c(Cl)cccc4Cl)c(=O)n(C)c3n2)cc1 [SB-601273] | 43% | 41% | 90.1% | 7% | 9% | 80% | 48% | 89% | 0% | 34% |
| Cc1cc(C(=O)Nc2ccc(Oc3ccc4nc(NC(=O)C5CC5)cn4n3)cc2)nn1-c1ccccc1 | 6% | 0% | 3% | 0% | 39% | 13% | 0% | 4% | 0% | 0% |
| CC(C)N1C(=O)Cc2cc(Nc3ncc(C(F)(F)F)c(NCc4cccc(S(C)(=O)=O)c4)n3)ccc21 | 3% | 7% | 0% | 0% | 5% | 26% | 0% | 35% | 9% | 52% |
| CNC(=O)c1ccccc1Sc1ccc2c(/C=C/c3ccccn3)n[nH]c2c1 | 0% | 0% | 0% | 1% | 63% | 0% | 0% | 0% | 3% | 25% |
| NC(=O)c1cc(-c2ccccc2)cc2c(C3CCNCC3)c[nH]c12 [GSK301362] | 17% | 0% | 6% | 0% | 16% | 0% | 3% | 13% | 0% | 0% |
| Cc1occc1-c1nc(N)c(OC[C@@H](N)Cc2c[nH]c3ccccc23)cc1-c1cc2c(C)n[nH]c2cn1 [GSK1660450] | 0% | 0% | 0% | 0% | 12% | 0% | 0% | 0% | 0% | 75% |
| Cl.Cl.Nc1nc(-c2ccc3c(N)n[nH]c3c2)cc(N2CCCC(NC(=O)c3ccccc3)C2)n1 (stereo not shown) [GSK2286775] | 31% | 0% | 11% | 0% | 16% | 0% | 19% | 0% | 0% | 0% |
| Cc1ccc(-n2nc(C(C)(C)C)cc2NC(=O)Nc2ccc(OCCN3CCOCC3)c3ccccc23)cc1 [GW839464] | 13% | 0% | 100% | 0% | 11% | 5% | 0% | 0% | 5% | 0% |
| Cl.Oc1cc(-c2nc(-c3ccccc3)[nH]c2-c2ccncc2)ccc1Cl [SB-386023] | 0% | 1% | 5% | 4% | 0% | 2% | 0% | 47% | 32% | 11% |
| CC(C)Nc1cc(-c2ccc3c(N)n[nH]c3c2)nc(N)n1 [GSK2221681] | 0% | 0% | 0% | 21% | 0% | 0% | 0% | 0% | 0% | 0% |
| Cc1ccc2c(-c3ccncc3)c(-c3ccc(F)cc3)nn2c1.Cl [GW461484] | 10% | 0% | 0% | 0% | 0% | 0% | 0% | 28% | 0% | 45% |
| O=C(NCCNc1ccnc(NCc2ccc(F)cc2)n1)c1cc2ccccc2s1 [GSK1379944] | 0% | 0% | 0% | 68% | 83% | 84% | 11% | 1% | 0% | 0% |
| COc1ccc(C[C@@H](CN)NC(=O)c2cc(Br)c(-c3ccnc4[nH]ccc34)s2)cc1.Cl.Cl [GSK1389063] | 0% | 0% | 39% | 6% | 5% | 0% | 28% | 0% | 0% | 72% |
